From the supplement of paper PMC4723716

Test system: Plasmodium falciparum NF54 gametocytes
Test: viability index relative to DMSO control (fraction); higher = less gametocyte killing
Conditions: 12.5 µM, incubation time: 72 h
Outline: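 P. falciparum NF54 gametocytes of each stage (I–V), in serum-containing medium (0.50% gametocytemia, 1.25% hematocrit, 40 µl), were incubated with compound at 12.5 µM in 384-well plates for 72 hr at 37°C under low oxygen. Wells received 5 µl of 5 µM MitoTracker Red CMXRos for 20 min. Then 5 µl was moved into 40 µl of 500 nM dye in serum-free medium and imaged after 30 min (three fields). The viability index was the gametocyte particle count divided by the plate mean of DMSO wells.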

[1] = gametocyte stage: Stage I viability index
[2] = gametocyte stage: Stage II viability index
[3] = gametocyte stage: Stage III viability index
[4] = gametocyte stage: Stage IV viability index
[5] = gametocyte stage: Stage V viability index

Structure (SMILES) | viability index [1] | viability index [2] | viability index [3] | viability index [4] | viability index [5]
O=C(NCC(c1ccsc1)N1CCCCCC1)c1ccc(C(F)(F)F)cc1 (stereo not given) | 0.653 | 0.881 | 0.843 | 0.9 | 0.725
O=C1C2=C(Nc3ccccc3SC2c2ccccc2)c2ccccc21 (stereo not given) | 0.678 | 0.794 | 0.742 | 0.623 | 0.662
COc1ccc(-c2cc3c(SCC(=O)Nc4cc(C(F)(F)F)ccc4Cl)nccn3n2)cc1 | 1.04 | 0.886 | 1.06 | 0.924 | 1.05
COc1ccc2c(c1)OC(O)(C(F)(F)C(F)(F)F)CC2=O (stereo not given) | 0.676 | 0.929 | 1.15 | 0.97 | 1.11
COc1cccc(NC(=O)[C@H](C(C)C)n2c(=O)[nH]c3ccccc3c2=O)c1 | 0.0552 | 0.0213 | 0.0736 | 0.286 | 0.341
CCCCN(CCCC)S(=O)(=O)c1ccc(NC(=O)c2ccco2)cc1 | 0.943 | 0.963 | 0.951 | 0.842 | 0.831
Cc1ccccc1OCCSc1nc2ccc(NC(=O)c3ccccc3)cc2s1 | 0.83 | 0.863 | 0.944 | 0.835 | 0.922
C=CCc1c(C)nc2ccccc2c1O | 0.92 | 0.671 | 0.798 | 0.793 | 1.05
O=C(Nc1ccc(Cl)cc1)N1CCN(c2ccc3nncn3n2)CC1 | 0.865 | 1.02 | 1.15 | 1.14 | 1.11
CN1c2ccccc2N(C)C1c1ccc2c(c1)OCO2 | 0.952 | 0.862 | 1.05 | 0.964 | 1.03
CN(C)CCCNCc1ccc(-c2ccc(F)c(Cl)c2)o1 | 0.202 | 0.376 | 0.376 | 0.339 | 0.104
CCCCOC(=O)c1ccc(Nc2cc(C)nc3ccc(OC)cc23)cc1 | 0.0647 | 0.156 | 0.545 | 0.411 | 0.325
COc1ccc(CNC2CCN(c3ccc(NC(=O)c4cccc(Cl)c4)cc3)CC2)cc1OC | 0.0586 | 0.532 | 0.652 | 0.79 | 0.758
COc1ccc2nc(C)cc(Nc3ccc(Cl)cc3)c2c1 | 0.243 | 0.525 | 0.994 | 1.05 | 0.692
COc1cccc(C(=O)Nc2ccc(-c3nc4ccccc4[nH]3)cc2)c1 | 0.295 | 0.595 | 0.852 | 1.03 | 0.883
COc1cc(C(=O)Nc2ccc(-c3nc4ccccc4[nH]3)cc2)cc(OC)c1OC | 0.0918 | 0.595 | 1.01 | 0.968 | 0.701
CNCCCNc1ccnc2cc(Cl)ccc12 | 0.0398 | 0.291 | 0.704 | 0.875 | 0.747
O=[N+]([O-])c1ccc(C=NNc2nc3ccccc3[nH]2)cc1 | 0.0818 | 0.586 | 0.911 | 0.869 | 0.802
COc1ccccc1N1C(=N)SC(=Cc2ccc(OCc3ccccc3F)cc2)C1=O | 0.669 | 0.654 | 0.661 | 0.563 | 0.403
O=C(Nc1nc(-c2ccccn2)cs1)c1ccccc1Br | 0.0807 | 0.13 | 0.147 | 0.158 | 0.0989

Structure (SMILES) | viability index [1] | viability index [2] | viability index [3] | viability index [4] | viability index [5]
c1ccc2c(NCCc3c[nH]c4ccccc34)c3ccccc3nc2c1 | 0.145 | 0.22 | 0.609 | 0.687 | 0.675
CCOc1c(Br)cc(C2C(C(=O)OC)=CN(C)C=C2C(=O)OC)cc1OC | 0.344 | 0.243 | 0.353 | 0.38 | 0.649
CC1(c2ccccc2)Nc2ccccc2-c2nc3ccccc3n21 (stereo not given) | 0.183 | 0.109 | 0.298 | 0.498 | 0.0659
CCCCc1c(C)nc2c(OC)cccc2c1O | 1.07 | 0.942 | 1.03 | 0.954 | 1.1
Cc1ccc(-c2cc3c(nn2)-c2ccccc2C3=O)cc1 | 0.61 | 0.871 | 0.74 | 0.897 | 1.05
CCOC(=O)c1cnc2c(CC)cccc2c1O | 1.15 | 0.838 | 0.966 | 0.835 | 0.844
COc1cc(SC)ccc1C(=O)N1CCCC(C)C1 (stereo not given) | 0.982 | 0.96 | 1.17 | 1.16 | 1.18
CCOc1ccc2c(c1)CN(Cc1ccc(Cl)cc1)CO2 | 0.0612 | 0.129 | 0.452 | 0.592 | 0.468
CCCn1c(=N)c(C(=O)NC2CCCCC2)cc2c(=O)n3cccc(C)c3nc21 | 0.45 | 0.612 | 1.06 | 0.981 | 0.805
CC(C)(C)CC(C)(C)NCC(O)COc1ccc2c(c1)CCC2 (stereo not given) | 0.221 | 0.273 | 0.615 | 0.666 | 0.462
COc1cc(OC)cc(N2C(=O)N(Cc3ccc(C(C)(C)C)cc3)c3ccccc3S2(=O)=O)c1 | 1.04 | 0.96 | 1 | 0.785 | 0.662
CCOc1cccc(C(=O)Nc2ccc(-c3nc4ccccc4[nH]3)cc2)c1 | 0.0751 | 0.574 | 1.1 | 0.894 | 0.637
C=C(C)CCC(C)N1CCC(N2CCC(C(=O)NCCc3ccccc3)CC2)CC1 (stereo not given) | 0.538 | 0.665 | 0.948 | 0.845 | 0.758
OC(CNCC1CCCO1)Cn1c2ccc(Cl)cc2c2cc(Cl)ccc21 (stereo not given) | 0.0685 | 0.0647 | 0.468 | 0.65 | 0.56
Oc1ccc(-c2nc(-c3ccc4oc5ccc(-c6[nH]c(-c7ccc(O)cc7)nc6-c6ccccc6)cc5c4c3)c(-c3ccccc3)[nH]2)cc1 | 0.000874 | 0 | 0 | 0 | 0.013
Cc1ccc(Cn2c(N3CCC(C(=O)NCc4cccs4)CC3)nc3ccccc32)cc1 | 0.593 | 0.289 | 0.545 | 0.544 | 0.308
COc1ccc(NC(=O)C2c3ccccc3C(=O)N(CC(C)C)C2c2cccs2)cc1 (stereo not given) | 0.0343 | 0.0087 | 0.0354 | 0.216 | 0.0549
COc1ccc2c(=O)cc(C(Cl)(Cl)Cl)oc2c1 | 0.0166 | 0.146 | 0.512 | 0.623 | 0.56
COc1ccc2sc(N(Cc3cccnc3)C(=O)c3ccc(C#N)cc3)nc2c1 | 1.05 | 0.773 | 0.995 | 0.934 | 1.16
CCOc1ccc2nc(C)cc(Nc3ccc(Br)cc3)c2c1 | 0.152 | 0.407 | 0.828 | 0.851 | 0.818

Structure (SMILES) | viability index [1] | viability index [2] | viability index [3] | viability index [4] | viability index [5]
CCCCCCC(O)(c1ccc(F)cc1)C(CN1CCOCC1)c1ccccc1 (stereo not given) | 0.871 | 0.694 | 0.879 | 0.93 | 0.831
COc1ccc(C2NCCc3c2[nH]c2ccccc32)cc1CN1CCN(c2ccc(F)cc2)CC1 (stereo not given) | 0.0297 | 0.0183 | 0.0204 | 0.0222 | 0.0519
N#Cc1nc(Cc2cccc3ccccc23)oc1N1CCN(C(c2ccccc2)c2ccccc2)CC1 | 1.12 | 0.93 | 1.23 | 0.968 | 1.16
Cn1c(C(=O)c2cccc3ccccc23)nc2ccccc21 | 0.681 | 0.95 | 1.14 | 1.01 | 0.74
Cc1ccc(Nc2nc(NCCO)c3ccccc3n2)cc1C | 0.0641 | 0.32 | 0.584 | 0.796 | 0.659
O=C(NC1CCCC1)c1ccc(N2CCC(NCc3cccc(C(F)(F)F)c3)CC2)cc1 | 0.243 | 0.573 | 0.76 | 0.76 | 0.604
CCOc1cc(Br)c(C(C)NC(=O)c2cccc(OC)c2)cc1OCC (stereo not given) | 0.465 | 0.412 | 0.58 | 0.748 | 0.648
COc1ccc(CNC(=O)c2cc3c(=O)n4ccccc4nc3n(CCc3ccccc3)c2=N)cc1 | 0.254 | 0.499 | 0.826 | 0.946 | 1.01
COC(=O)c1ccc(C2C3=C(O)CC(c4ccc(F)cc4)CC3=Nc3ccccc3N2C(=O)c2ccccc2)cc1 (stereo not given) | 0.00524 | 0.005 | 0.0149 | 0 | 0
OC1=C2C(=Nc3ccccc3SC2c2ccc(Br)cc2)c2ccccc21 (stereo not given) | 0.755 | 0.751 | 1.04 | 0.801 | 0.857
O=C(NCCCN1CCC(N2CCCCC2)CC1)C1=Cc2cc(Br)ccc2OC1 | 0.0935 | 0.427 | 0.742 | 0.699 | 0.312
Cc1ccc(S(=O)(=O)c2c(COC(=O)c3cccc(C)c3)c(-c3ccccc3)nn2C)cc1 | 0.982 | 0.881 | 0.943 | 0.769 | 0.922
CCOC(=O)c1c(C)n(-c2ccc(Cl)cc2)c2ccc(OC(=O)C=Cc3ccccc3)cc12 | 0.708 | 0.792 | 1.01 | 0.964 | 0.978
CC(C)CNC(=O)c1c(N)n(CCc2ccccc2F)c2nc3ccccc3nc12 | 0.0398 | 0.139 | 0.662 | 0.687 | 0.769
Oc1ccccc1CNCC12CC3CC(CC(C3)C1)C2 | 0.274 | 0.297 | 0.638 | 0.818 | 0.769
COc1ccc(-c2nonc2NC(=O)c2cccc(Cl)c2)cc1OC | 0.27 | 0.207 | 0.505 | 0.684 | 0.187
CCOC(=O)c1cn(CC)c2cc(N3CCCCC3)c(F)cc2c1=O | 0.592 | 0.9 | 0.81 | 0.769 | 0.791
O=C(Nc1ccc(-c2nc3ccccc3[nH]2)cc1)c1ccc(Cl)c(Cl)c1 | 0.129 | 0.564 | 0.894 | 0.978 | 0.727
CN(C)c1ccc(C=Cc2nc(=O)c3ccccc3o2)cc1 | 0.611 | 0.713 | 0.82 | 0.921 | 0.835
Cc1cc(C=C2SC(=Nc3ccccc3)N(C3CCCC3)C2=O)c(C)n1-c1ccc(Cl)cc1 | 1.05 | 1.03 | 1.03 | 0.894 | 0.879
